Data taken from PubChem BioAssay (NCI).
The panel holds about 79,000 compounds, 15% with a hit somewhere; the sample as a whole holds those more often. Calls of active or inactive are those of the source. Rule as the data show it: active = growth inhibition above about 70%; inactive = the rest.

How the values were obtained:
[1] = NCI Yeast Anticancer Drug Screen. Data for the rad52 strain (AID 147);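 also: 0% = growth of vehicle-treated control cultures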; conditions: S. cerevisiae rad52 mutant growth inhibition, hits give high values
Outline: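 Inhibition of yeast growth, referenced to vehicle controls, was the measured output for a strain with defective DNA damage repair.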

[2] = NCI Yeast Anticancer Drug Screen. Data for the wt1 strain (AID 149);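 also: 0% = growth of vehicle-treated wt1 cultures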; conditions: S. cerevisiae wt1 strain (SPY 50644) growth inhibition, hits give high values
Outline: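 Yeast wt1 strain exposed to compounds; growth inhibition measured relative to vehicle-treated controls.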

[3] = NCI Yeast Anticancer Drug Screen. Data for the rad50EPP+ strain (AID 151);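 also: 0% = growth of vehicle-treated control cultures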; conditions: S. cerevisiae rad50 mutant strain, hits give high values
Outline: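 Genetically defined yeast (rad50EPP+, DNA damage repair alteration) is grown with compound, and inhibition of growth is expressed relative to vehicle-treated controls.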

[4] = NCI Yeast Anticancer Drug Screen. Data for the mgt1 strain (AID 153); conditions: S. cerevisiae mgt1 mutant growth inhibition, hits give high values
Outline: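 In the mgt1 strain, test compounds were added and growth inhibition was determined relative to vehicle-treated controls.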

[5] = NCI Yeast Anticancer Drug Screen. Data for the rad50 strain (AID 155);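 also: 0% = growth of vehicle-only cultures of the same strain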; conditions: S. cerevisiae rad50 strain growth inhibition, hits give high values
Outline: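 Yeast carrying a defined DNA repair defect were exposed to test compounds, and growth was compared with vehicle-treated controls to give percent inhibition.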

[6] = NCI Yeast Anticancer Drug Screen. Data for the mec2-1 strain (AID 157); conditions: S. cerevisiae mec2-1 strain, hits give high values
Outline: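 Each compound was tested on mec2-1 yeast, a strain altered in DNA damage repair or cell cycle control. Growth inhibition is reported relative to vehicle.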

[7] = NCI Yeast Anticancer Drug Screen. Data for the rad14 strain (AID 159);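 also: 0% = growth of vehicle-treated control cultures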; conditions: S. cerevisiae rad14 strain growth inhibition, hits give high values
Outline: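 Yeast cells carrying a defined DNA-repair defect were exposed to compounds, and growth inhibition was calculated relative to vehicle-treated control cultures.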

[8] = NCI Yeast Anticancer Drug Screen. Data for the sgs1 mgt1 strain (AID 161);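 also: 0% = growth of cultures given vehicle only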; conditions: S. cerevisiae sgs1 mgt1 strain, hits give high values
Outline: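 Inhibition of yeast growth, normalised to vehicle-treated controls, is reported for a strain bearing genetic alterations in DNA damage repair.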

[9] = NCI Yeast Anticancer Drug Screen. Data for the CLN2oe strain (AID 163);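 also: 0% = growth of vehicle-only control cultures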; conditions: S. cerevisiae CLN2oe strain, hits give high values
Outline: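 First, the altered yeast strain was treated with each compound; second, its growth was measured; finally, inhibition was derived by comparison with vehicle controls.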

[10] = NCI Yeast Anticancer Drug Screen. Data for the cln2 rad14 strain (AID 165);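 also: 0% = growth equal to vehicle treated cultures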; conditions: S. cerevisiae cln2 rad14 strain, hits give high values
Outline: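 Test compounds were added to cln2 rad14 yeast cultures; inhibition of growth was then determined by comparison with vehicle treatment.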

[11] = NCI Yeast Anticancer Drug Screen. Data for the bub3 strain (AID 167); conditions: S. cerevisiae bub3 mutant strain, hits give high values
Outline: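 Compounds were applied to a genetically altered yeast strain carrying a cell-cycle control defect. Growth inhibition was scored against vehicle-treated controls.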

[12] = NCI Yeast Anticancer Drug Screen. Data for the wt2 strain (AID 169);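 also: 0% = growth of vehicle-treated yeast cultures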; conditions: S. cerevisiae wt2 strain growth inhibition, hits give high values
Outline: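 The panel's yeast strains carry defined changes in DNA repair or cell cycle genes. Each strain is grown with compound, and growth loss is scored relative to vehicle.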

[13] = NCI Yeast Anticancer Drug Screen. Data for the mlh1 strain (AID 171);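 also: 0% = growth of vehicle-treated control cultures of the same strain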; conditions: S. cerevisiae mlh1 strain growth inhibition, hits give high values
Outline: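 Inhibition values reflect reduced yeast growth in the presence of compound, referenced to vehicle controls, using a strain chosen for its alteration in DNA repair or cell cycle control.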

[14] = NCI Yeast Anticancer Drug Screen. Data for the sgs1 strain (AID 173);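 also: 0% = growth of vehicle-only control cultures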; conditions: S. cerevisiae sgs1 mutant, hits give high values
Outline: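 Vehicle-treated cultures served as reference for growth inhibition of a yeast strain altered in DNA damage repair or cell cycle control after compound exposure.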

[15] = NCI Yeast Anticancer Drug Screen. Data for the mlh1 rad18 strain (AID 175); conditions: S. cerevisiae mlh1 rad18 strain growth inhibition, hits give high values
Outline: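 Inhibition values reflect reduced growth of mutant yeast versus vehicle-treated controls following compound exposure; the mutations affect DNA damage repair.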

[16] = NCI Yeast Anticancer Drug Screen. Data for the rad18 strain (AID 177); conditions: S. cerevisiae rad18 mutant growth inhibition, hits give high values
Outline: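 Steps: expose repair-mutant yeast to compound; measure growth; express as inhibition relative to vehicle control.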

[17] = at 5.0 µM (retest, dose inferred, filed as 0.5)
[18] = at 50.0 µM (retest, dose inferred, filed as 5.0)

Measured: growth inhibition

O=Nc1cccnc1N=O
inactive: [1]; at 1.2 µM 10% | [1]; at 3.7 µM 31% | [2]; at 1.2 µM 2% | [2]; at 3.7 µM 10% | [2]; at 11.0 µM 37% | [3]; at 1.2 µM -33% | [3]; at 3.7 µM 14% | [3]; at 11.0 µM 64% | [4]; at 1.2 µM 5% | [4]; at 3.7 µM 25% | [5]; at 1.2 µM 7% | [5]; at 3.7 µM 21% | [5]; [17] 66% | [5]; at 11.0 µM 52% | [6]; at 1.2 µM 7% | [6]; at 3.7 µM 28% | [6]; [17] 27% | [7]; at 1.2 µM 11% | [7]; at 3.7 µM 36% | [9]; at 1.2 µM 5% | [9]; at 3.7 µM 13% | [9]; at 11.0 µM 34% | [10]; [17] 19% | [11]; at 1.2 µM 9% | [11]; at 3.7 µM 31% | [12]; at 1.2 µM 2% | [12]; at 3.7 µM 16% | [12]; at 11.0 µM 59% | [13]; at 1.2 µM 5% | [13]; at 3.7 µM 21% | [14]; at 1.2 µM 18% | [14]; at 3.7 µM 63% | [16]; at 1.2 µM 35%
active: [1]; at 11.0 µM 86% | [1]; at 33.0 µM 98% | [1]; at 100.0 µM 98% | [2]; at 33.0 µM 99% | [2]; at 100.0 µM 99% | [3]; at 33.0 µM 97% | [3]; at 100.0 µM 98% | [4]; at 11.0 µM 79% | [4]; at 33.0 µM 99% | [4]; at 100.0 µM 99% | [5]; at 33.0 µM 98% | [5]; [18] 99% | [5]; at 50.0 µM 99.5% | [5]; at 100.0 µM 98% | [6]; at 11.0 µM 90% | [6]; at 33.0 µM 99% | [6]; [18] 99% | [6]; at 50.0 µM 99.4% | [6]; at 100.0 µM 99% | [7]; at 11.0 µM 99% | [7]; at 33.0 µM 99% | [7]; at 100.0 µM 99% | [8]; [17] 81% | [8]; [18] 99% | [8]; at 50.0 µM 99.3% | [9]; at 33.0 µM 99% | [9]; at 100.0 µM 98% | [10]; [18] 99% | [10]; at 50.0 µM 99.3% | [11]; [17] 76% | [11]; at 11.0 µM 86% | [11]; at 33.0 µM 98% | [11]; [18] 99% | [11]; at 50.0 µM 99.5% | [11]; at 100.0 µM 98% | [12]; at 33.0 µM 99% | [12]; at 100.0 µM 99% | [13]; at 11.0 µM 83% | [13]; at 33.0 µM 98% | [13]; at 100.0 µM 99% | [14]; at 11.0 µM 97% | [14]; at 33.0 µM 99% | [14]; at 100.0 µM 99% | [15]; [17] 94% | [15]; [18] 99% | [15]; at 50.0 µM 99.6% | [16]; at 3.7 µM 86% | [16]; at 11.0 µM 94% | [16]; at 33.0 µM 98% | [16]; at 100.0 µM 98%

S=C(S)NN1CCOCC1
active: [1]; at 1.2 µM 84% | [3]; at 1.2 µM 96% | [3]; at 3.7 µM 80% | [3]; at 11.0 µM 86% | [3]; at 33.0 µM 84% | [3]; at 100.0 µM 89% | [5]; at 1.2 µM 87% | [5]; [17] 89% | [5]; at 50.0 µM 85.2% | [6]; at 1.2 µM 80% | [6]; at 50.0 µM 97.8% | [8]; [17] 92% | [8]; [18] 91% | [8]; at 50.0 µM 77.2% | [10]; [17] 83% | [10]; at 50.0 µM 87.5% | [11]; [17] 85% | [11]; [18] 70% | [11]; at 50.0 µM 96% | [13]; at 100.0 µM 72% | [14]; at 1.2 µM 84% | [15]; [17] 94% | [15]; [18] 92% | [15]; at 50.0 µM 86.8% | [16]; at 1.2 µM 87% | [16]; at 100.0 µM 72%
inactive: [1]; at 3.7 µM 68% | [1]; at 11.0 µM 35% | [1]; at 33.0 µM 38% | [1]; at 100.0 µM 50% | [2]; at 1.2 µM 43% | [2]; at 3.7 µM 29% | [2]; at 11.0 µM 35% | [2]; at 33.0 µM 51% | [2]; at 100.0 µM 60% | [4]; at 1.2 µM 52% | [4]; at 3.7 µM 39% | [4]; at 11.0 µM 30% | [4]; at 33.0 µM 21% | [4]; at 100.0 µM 18% | [5]; at 3.7 µM 57% | [5]; at 11.0 µM 29% | [5]; at 33.0 µM 23% | [5]; [18] 66% | [5]; at 100.0 µM 28% | [6]; at 3.7 µM 60% | [6]; [17] 65% | [6]; at 11.0 µM 32% | [6]; at 33.0 µM 28% | [6]; [18] -4% | [6]; at 100.0 µM 35% | [7]; at 1.2 µM 33% | [7]; at 3.7 µM 36% | [7]; at 11.0 µM 34% | [7]; at 33.0 µM 42% | [7]; at 100.0 µM 52% | [9]; at 1.2 µM 57% | [9]; at 3.7 µM 31% | [9]; at 11.0 µM 29% | [9]; at 33.0 µM 27% | [9]; at 100.0 µM 42% | [10]; [18] 22% | [11]; at 1.2 µM 69% | [11]; at 3.7 µM 59% | [11]; at 11.0 µM 31% | [11]; at 33.0 µM 7% | [11]; at 100.0 µM 8% | [12]; at 1.2 µM 64% | [12]; at 3.7 µM 31% | [12]; at 11.0 µM 26% | [12]; at 33.0 µM 34% | [12]; at 100.0 µM 31% | [13]; at 1.2 µM 63% | [13]; at 3.7 µM 30% | [13]; at 11.0 µM 30% | [13]; at 33.0 µM 34% | [14]; at 3.7 µM 47% | [14]; at 11.0 µM 39% | [14]; at 33.0 µM 54% | [14]; at 100.0 µM 50% | [16]; at 3.7 µM 67% | [16]; at 11.0 µM 67% | [16]; at 33.0 µM 50%
